Screens: PubChem, The Scripps Research Institute Molecular Screening Center
DAX1 inh-1 = DAX1 (NR0B1) inhibitors, primary screen, cell-based, HEK293, Gal4-DAX1, luciferase luminescence; HEK293 Gal4-DAX1 luciferase reporter; inhibition, % at 6.75 µM; 340,000 tested, 0.99% active;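 active means inhibition above the mean over all tested compounds plus 3 SD, cut at about 4.2% in these data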;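 further: 0% = DAX1-transfected cells with DMSO and 100% = empty-vector control cells with DMSO; inhibition shows as a rise in luminescence from relieved DAX1 repression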
hcDAF-12 act = H. contortus DAF-12 nuclear receptor activators, primary screen, cell-based, luminescence, HEK293, lit1-tk-luc reporter; HEK293 hcDAF-12 lit1-tk-luc reporter; 0% DMSO, 100% Δ7-dafachronic acid; activation, % at 6.8 µM; 370,000 tested, 1.4% active;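 active means activation above the mean of all tested compounds plus 3 SD, cut at about 5.5% in these data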;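 further: 100% = response to 3 µM Δ7-dafachronic acid high control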
ssDAF12 agonist = S. stercoralis DAF-12 nuclear receptor activators, primary screen, cell-based, luminescence, HEK293, GRIP1 co-expression, lit1-tk-luc | 370,000 tested, 1% active | activation, % at 6.8 µM | AID 652126, 2013 | HEK293 ssDAF-12/GRIP1 lit1-tk-luc reporter; % of 3 µM dafachronic acid response | Nuclear hormone receptor DAF-12 (Strongyloides stercoralis);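 active means activation above the mean over all tested compounds plus 3 SD, cut at about 0.9% in these data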;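 further: 0% = DMSO-only wells and 100% = 3 µM delta7-dafachronic acid wells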
hgDAF12 agonist = H. glycines DAF-12 receptor agonists, primary screen, cell-based, luminescence, HEK293, GAL4 fusion, UAS-luciferase; 370,000 tested, 1.8% active; activation, % at 6.8 µM; Nuclear hormone receptor DAF-12 (Heterodera glycines), GAL4 fusion; HEK293 GAL4-hgDAF12 UAS-luciferase reporter, agonist luminescence; normalized to butyrate control; AID 687014, 2013;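 active means activation above a cutoff set at the mean of all screened compounds plus 3 SD, cut at about 10% in these data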;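 further: 0% = DMSO wells and 100% = sodium butyrate wells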
DAX1 inh-2 = DAX1 (NR0B1) inhibitors on StAR promoter, primary screen, cell-based, luminescence, SF-1 (NR5A1), full-length DAX-1; HEK293T StAR-luciferase reporter, SF-1/DAX-1 repression relief; inhibition, % at 6.8 µM; 370,000 tested, 1.1% active; AID 652010, 2013;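 active means inhibition above the mean over all tested compounds plus 3 SD, cut at about 3.6% in these data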;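 further: 0% = DAX-1 cells with DMSO and 100% = cells lacking DAX-1 with DMSO; higher inhibition means more luminescence from relief of DAX-1 repression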
LXRb hcDAF ctr = LXR agonists, Gal4 luciferase reporter, confirmation, counter-screen for hcDAF-12 agonist project, cell-based, luminescence, HEK293, H. contortus campaign | shares compounds with hcDAF-12 act | HEK293 Gal4-LXR tk-luc reporter, 24 h; normalized: DMSO 0%, positive control 100% | activation, % at 6.8 µM | 3,400 tested, under 10 active | AID 743027, 2013;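 active means mean percent activation of the reporter above a cutoff set as the average over tested compounds plus their standard deviation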
Target sequence (P55055 whole entry, looked up, the tested form may be a part): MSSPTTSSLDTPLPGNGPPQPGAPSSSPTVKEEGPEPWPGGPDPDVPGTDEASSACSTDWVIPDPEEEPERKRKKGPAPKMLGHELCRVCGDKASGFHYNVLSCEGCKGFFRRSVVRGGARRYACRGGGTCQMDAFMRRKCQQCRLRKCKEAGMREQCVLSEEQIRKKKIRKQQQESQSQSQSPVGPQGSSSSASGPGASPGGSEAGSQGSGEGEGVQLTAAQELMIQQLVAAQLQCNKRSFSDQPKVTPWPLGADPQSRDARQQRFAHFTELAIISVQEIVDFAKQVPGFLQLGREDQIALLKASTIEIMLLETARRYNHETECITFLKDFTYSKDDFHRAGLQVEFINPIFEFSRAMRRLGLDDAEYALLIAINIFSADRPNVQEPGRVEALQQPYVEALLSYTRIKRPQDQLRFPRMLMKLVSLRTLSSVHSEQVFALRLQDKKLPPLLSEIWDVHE
hcDAF12 conf = H. contortus DAF-12 receptor agonists, confirmation, cell-based, luminescence, HEK293, lit1-tk-luc, triplicate | activation, % at 6.8 µM | HEK293 hcDAF-12 lit1-tk-luc reporter; % of Δ7-dafachronic acid response | shares compounds with hcDAF-12 act | 3,400 tested, 61% active;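 active means mean activation across triplicate tests above the threshold derived from the earlier primary screen, cut at about 5.5% in these data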;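 further: 0% = DMSO only wells and 100% = 3 µM Δ7-dafachronic acid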
Active calls of the source: *; / = not tested or not shown. Most compounds without a hit are left out; they make up all but 4.1% or so of the library.

SMILES	DAX1 inh-1	hcDAF-12 act	ssDAF12 agonist	hgDAF12 agonist	DAX1 inh-2	LXRb hcDAF ctr	hcDAF12 conf
C#CC1(O)C2C=C(OC)C(=O)C1C(c1ccccc1)C2C (stereo not given)	/	0	-1	5	1	/	/
COc1ccc(-c2nc3c(s2)CN(S(C)(=O)=O)CC3)cc1OC	2	1	-1	1	0	/	/
Cc1ccc(N=C2NC(=O)/C(=C/C=C/c3ccco3)S2)cc1	1	7.9*	0	2	0	0	6
COc1ccc(Br)c(C(=O)Nc2nc3ccccc3[nH]2)c1	1	1	-1	3	1	/	/
COC(=O)CCC(=O)OC1(C)C(=O)C=C2C=C(C3CC3)N(CCc3ccccn3)C=C2C1=O (stereo not given)	1	-1	-1	0	0	/	/
Cc1cc(-c2n[nH]c(=S)n2N=Cc2ccc(-c3ccccc3)cc2)n[nH]1	/	0	-1	1	-1	/	/
c1ccc(-c2cnc(CSc3nnc4ccccn34)o2)cc1	2	8.5*	0	12*	3	1	5.8*
Fc1cccc2sc(Nc3nc4ccccc4s3)nc12	2	12*	0	0	1	1	11*
O=C(NNc1nc2ccccc2s1)c1ccc(F)cc1	0	9.6*	2.1*	3	0	0	1
CCOC(=O)[C@]12CCCC=C1N(Cc1ccco1)C(=O)[C@H](CC(=O)NCCC(C)C)C2	/	-1	-1	1	-1	/	/
Cc1ccc(S(=O)(=O)N(C)[C@H]2C[C@H]3c4cc(-c5ccccc5C)ccc4CCN3C[C@H]2[C@H](C)O)cc1	/	-2	-1	5	0	/	/
C=C(C)/C=C1/CN(Cc2ccc3c(c2)OCO3)C(=N)N1C(=O)OCc1ccccc1	/	2	-1	-1	-1	/	/
COc1ccccc1N1CCN(S(=O)(=O)c2ccc3c(c2)n(C)c(=O)c(=O)n3C)CC1	/	-5	-1	-2	-1	/	/
CCN1C(=S)SC(=O)C1=C1C=C(C)OC(C)=C1	1	0	-1	2	0	/	/
c1ccc(Cc2noc(CN3CCN(CCOc4ccccc4)CC3)n2)cc1	0	0	-2	-2	0	/	/
c1ccc2c(c1)Nc1nccnc1S2	-1	7.7*	0	7	2	0	7.5*
Cc1csc(Nc2ccccc2)n1	0	0	-1	1	-1	/	/
Fc1ccc(Cn2ccc3ccc(-c4ccc5ccn(Cc6ccc(F)cc6)c5c4)cc32)cc1	/	1	0	2	-1	/	/
O=C(O)[C@@H]1Cc2c([nH]c3ccccc23)C2CCC(=O)N21 (stereo not given in full)	-1	7.6*	1.6*	0	0	0	0
N#C/C(=C(/O)c1ccc(F)cc1)c1nc2ccccc2s1	2	7.2*	0	11*	1	0	2
O=Cc1ccc(OCC(=O)N2CCc3ccccc32)c(Br)c1	0	2	0	7	2	/	/
c1ccc(NC2=Nc3ccccc3CS2)cc1	1	7.2*	0	13*	1	1	7.5*
O=C(NCC1CCCO1)c1cc2cc(F)ccc2[nH]1 (stereo not given)	1	7.1*	0	2	0	0	4
CC(=O)c1cccc2c(O)c(C3=Nc4ccccc4C3=O)[nH]c12	0	6.6*	1.2*	5	1	1	7.1*
O=C(Nc1nc2nccc(-c3ccccc3)n2n1)c1ccc(F)cc1	0	2	-1	-2	0	/	/
SMILES	DAX1 inh-1	hcDAF-12 act	ssDAF12 agonist	hgDAF12 agonist	DAX1 inh-2	LXRb hcDAF ctr	hcDAF12 conf
CC(Cc1cnccn1)NC(=O)c1cc(COc2ccc(F)cc2F)on1 (stereo not given)	1	-2	-1	-2	0	/	/
Cc1ccc(S(=O)(=O)NC(=O)ON=Cc2ccc3c(c2)OCO3)cc1	/	-3	-1	2	1	/	/
O=C(COc1ccc(-n2cnnn2)cc1)Nc1ccc(F)c(F)c1	0	-1	-1	2	-1	/	/
Nc1ccccc1N1C(=O)c2cccc3cccc(c23)C1=O	/	6.7*	0	4	1	0	5
C(=C\c1ccco1)/c1nc2ccccc2[nH]1	-1	7.3*	0	9	2	1	9.4*
CCNc1c(NS(=O)(=O)c2ccc(F)c(Cl)c2)c(=O)oc2ccccc12	1	1	-2	-1	0	/	/
C=CCn1c(O)c(C2=c3ccccc3=NC2=O)sc1=Nc1ccc(O)cc1	2	4	0	2	0	/	/
OCC1COC(c2ccccc2)=N1 (stereo not given)	/	-2	-2	-4	2	/	/
CC(=O)n1cc(CO)c2ccccc21	0	7.2*	-1	0	1	0	3
O=C(NCCc1nc2ccccc2n1CCOc1ccc2cccnc2c1)C1CCCCC1	/	0	-1	5	/	/	/
OCCCNc1ncnc2c1cnn2-c1ccc(Cl)cc1	0	7.4*	0	9	2	1	4
COC(=O)[C@]12C[C@H](CC(=O)NCCC(C)C)C(=O)N(Cc3cccc4ccccc34)C1=C[C@H](C(C)C)O[C@@H]2C1CC1	/	-2	-1	2	0	/	/
O=C(CSCC(=O)N1CCCCC1)Nc1nc(-c2cccs2)cs1	1	9.1*	0	6	0	0	6.0*
Cc1ccnc2ccc(-c3nc4ccccc4o3)cc12	2	7.8*	1.0*	13*	1	1	12*
O=C(Cn1cncn1)NCc1cccc(OC(F)F)c1	-1	6.8*	-1	-1	0	0	2
Clc1ccc(-c2nnc3n2N=C(c2ccc(-c4ccccc4)cc2)CS3)c(Cl)c1	/	-2	-2	5	-3	/	/
CC(C)CCNC(=O)C1CC(c2ccccc2[N+](=O)[O-])=NO1 (stereo not given)	2	7.2*	0	4	0	0	4
